In PubChem BioAssay AID2417 (National Center for Advancing Translational Sciences (NCATS), 2010):
Screen size: about 140,000 compounds; about 4,300 (3.1%) were called active. Inconclusive results (about 21%) are left out.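 How the source made its calls: active means readout at or below -70, meaning at least 70% loss of cells showing the perinucleolar compartment, a nuclear body marking cancer cells; inconclusive means readout between -30 and a set limit; inactive means the rest.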 What follows is part of a selection rich in actives, with near analogues and random picks from the rest.

Experiment: High Content Assay for Compounds that inhibit the Assembly of the Perinucleolar Compartment;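 further: plate controls were DMSO wells for no effect and camptothecin positive control wells for full effect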
Details: PC3M PTB-GFP, PNC prevalence imaging, 16 h; at 10 µM; stronger effect = lower value
In short: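 Compounds are pinned in duplicate onto adhered PC3M cells stably expressing GFP-tagged PTB and incubated 16 h at 37 C. Cells are then fixed, nuclei stained with Hoechst, and PNC-positive cells counted.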

| SMILES | activity change (PNC), negative = inhibition |
| --- | --- |
| Cc1ccc(CNC(=O)COc2ccc3c(c2)CCC3)cc1 | -5.6% (inactive) |
| Cc1ccc(C(=O)OCc2nc(N)nc(Nc3ccccc3C)n2)cc1 | -25% (inactive) |
| COc1ccccc1N1CCN(C(=O)c2cc(-c3ccc(Br)cc3)on2)CC1 | 15.5% (inactive) |
| CC(=O)Nc1ccc(S(=O)(=O)NCC(=O)OCc2cc(=O)oc3ccc4ccccc4c23)cc1 | -24.6% (inactive) |
| Cc1ccc(SCC(=O)Nc2ncc(C)s2)cc1 | 34.4% (inactive) |
| CS(=O)(=O)Nc1ccc(C(=O)N2CCCC2)cc1 | 3.33% (inactive) |
| N#C/C(=C/c1ccc(N2CCCCC2)o1)C(=O)NCCc1c[nH]c2ccccc12 | -86.8% (active) |
| Cc1ccc(SCC(=O)Nc2ccc3c(c2)OCCO3)cc1 | 36.7% (inactive) |
| CC(C)(C)NC(=O)C(=O)NCc1ccncc1 | -17.6% (inactive) |
| COc1ccc(NC(=O)Nc2ccc3nsnc3c2)cc1 | -27.5% (inactive) |
| C/C(=N\NC(=O)c1ccc(CSc2nc(C)cc(C)n2)cc1)C1CCCCC1 | 28.4% (inactive) |
| O=C(Nc1ccccc1)c1ccc2c(c1)OCO2 | 16.1% (inactive) |
| c1ccc(-n2nc3ccccc3n2)cc1 | -3.58% (inactive) |
| COc1ccc(C(=O)COC(=O)c2ccc3ccccc3n2)cc1 | -89.8% (active) |
| Cc1ccc(S(=O)(=O)N2CCC(C(=O)N[C@@H](C)C(=O)NCc3ccco3)CC2)cc1 | 61.1% (inactive) |
| COc1cccc2c(O)cc(=O)n(C)c12 | 3.35% (inactive) |
| Brc1ccc(OCCn2ccnc2)cc1 | -118% (active) |
| O=C(CN1CCN(S(=O)(=O)c2ccc(Br)cc2)CC1)Nc1ccccc1C(=O)c1ccccc1 | 41.1% (inactive) |
| CCC(C(=O)OCC(=O)Nc1ccc(C(=O)Nc2ccc(OC)cc2)cc1)c1ccccc1 (stereo unspecified) | 12.6% (inactive) |
| Cc1ccnc(NS(=O)(=O)c2ccc(NC(=O)c3ccc(S(=O)(=O)N4CCOCC4)cc3)cc2)n1 | -19.3% (inactive) |
| CCCCn1c(SCc2ncc(-c3ccccc3)o2)nc2cc(S(N)(=O)=O)ccc21 | 27% (inactive) |
| CCOC(=O)N1CCN(C(=O)C2CCN(Cc3ccc(OC)cc3OC)CC2)CC1 | 33.2% (inactive) |
| O=C(Nc1nnc(SCc2ccc(Cl)cc2Cl)s1)C1COc2ccccc2O1 (stereo unspecified) | 43% (inactive) |
| Cc1cccc(N2CCN(C(=O)c3ccccc3NC(=O)C3CCCCC3C(=O)O)CC2)c1 (stereo unspecified) | 0.826% (inactive) |

| SMILES | activity change (PNC), negative = inhibition |
| --- | --- |
| CCN1CN(Cc2ccccc2)CNC1=S | -4.78% (inactive) |
| Clc1ccc(CSc2nnc(/C=C/c3ccccc3)o2)c(Cl)c1 | -87.5% (active) |
| CCOc1ccccc1N1CCN(C(=S)Nc2ccc(S(N)(=O)=O)cc2)CC1 | -28.8% (inactive) |
| O=S(=O)(/N=C(/Nc1ccccn1)c1ccccc1)c1ccc(Cl)cc1 | -25.2% (inactive) |
| CN(c1ccccc1)S(=O)(=O)c1ccc(Cl)c(C(=O)NCCc2c[nH]c3ccccc23)c1 | -83.7% (active) |
| COC(=O)/C(C#N)=C/c1occc1C | 11.3% (inactive) |
| CCOC(=O)c1c(C)[nH]c(C(=O)NCc2ccccc2OC)c1C | 4.85% (inactive) |
| c1ccc2[nH]c(NCCN3CCOCC3)nc2c1 | -1.68% (inactive) |
| Cc1ccc(NC(=O)COC(=O)CCc2nc3ccccc3n2-c2ccccc2)c(C)c1 | 55.5% (inactive) |
| NC(=O)CCC(NS(=O)(=O)c1ccc(Cl)cc1)C(=O)NCc1ccccc1Cl (stereo unspecified) | -7.93% (inactive) |
| O=C(C(Cl)Cl)N1CCN(c2ccccn2)CC1 | 42.3% (inactive) |
| O=C(COC(=O)c1c2c(nc3ccccc13)/C(=C\c1cccs1)CCC2)Nc1ccccc1Cl | -25.2% (inactive) |
| COc1ccc(-c2nc(CS(=O)CC(=O)NCc3ccccn3)c(C)o2)cc1 (stereo unspecified) | -19.8% (inactive) |
| O=c1cc(CN2CCN(S(=O)(=O)/C=C/c3ccccc3)CC2)c2ccc(O)cc2o1 | -11.6% (inactive) |
| COc1ccc(C2=NOC(COC(=O)c3ccc4ccccc4n3)C2)cc1 (stereo unspecified) | -3.15% (inactive) |
| CCc1nnc(NC(=O)C2CC(=O)N(c3ccc4c(c3)OCCO4)C2)s1 (stereo unspecified) | -107% (active) |
| CNc1nc(Nc2ccc(C)c(Cl)c2)nc(N)c1[N+](=O)[O-] | -113% (active) |
| CCOC(=O)N1CCN(CC(=O)c2c(C)[nH]c3ccccc23)CC1 | -18.6% (inactive) |
| Cc1c(NC(=O)Nc2ccccc2Cl)sc(=S)n1C | -119% (active) |
| CCCOc1ccc(NC(=O)C2OC3OC(C)(C)OC3C3OC(C)(C)OC23)cc1 (stereo unspecified) | 10.2% (inactive) |
| COc1cc(OC)cc(C(=O)NCC(=O)OCc2csc(-c3ccccc3)n2)c1 | 0.666% (inactive) |
| COC(=O)NNC(=O)C1CCC(C)CC1 (stereo unspecified) | 21.6% (inactive) |
| O=C(NC1=NCCS1)[C@H](Cc1ccccc1)N1C(=O)c2ccccc2C1=O | 5.11% (inactive) |
| C=CCNC(=O)/C=C/c1ccc(C(C)C)cc1 | 29.5% (inactive) |

| SMILES | activity change (PNC), negative = inhibition |
| --- | --- |
| O=C(COc1ccc(Cl)cc1)Nc1ccccc1CO | -92.3% (active) |
| Cc1ccccc1N1CCN(CCCOc2ccc3c(C)cc(=O)oc3c2)CC1 | -23.3% (inactive) |
| CCOC(=O)C1C(=O)C=C(c2ccc(OC)cc2)CC1c1ccco1 (stereo unspecified) | 27.1% (inactive) |
| N#CC1=C(SCc2ccc(C#N)cc2)N=C(N)C(c2nc(-c3ccccc3)cs2)C12CCCCC2 (stereo unspecified) | -112% (active) |
| COc1ccc(N2CCN(C3CC(=O)N(c4ccc5c(c4)OCCO5)C3=O)CC2)cc1 (stereo unspecified) | -84.9% (active) |
| CCC(=O)Nc1c(S(=O)(=O)c2ccccc2)c2nc3ccccc3nc2n1Cc1ccccc1 | 8.42% (inactive) |
| CCc1cccc(CC)c1NC(=O)COc1ccccc1C(=O)c1cc(C#N)c(=O)n(C2CCCCC2)c1 | -12.2% (inactive) |
| Cc1ccc(NC(=O)CCC(=O)N/N=C/c2ccco2)c(C)c1 | -23.4% (inactive) |
| COc1cc(NS(=O)(=O)c2ccc(N=Cc3c(C)[nH]n(-c4ccccc4)c3=O)cc2)nc(OC)n1 | -26.4% (inactive) |
| CC(=O)N/C(=C/c1ccc(Cl)cc1)C(=O)NCCc1c[nH]c2ccccc12 | 19.3% (inactive) |
| COc1ccc(-c2csc(NC(=O)COC(=O)c3ccc(Br)o3)n2)cc1 | -8.03% (inactive) |
| Cc1ccc(C(=O)c2c(NC(=O)c3ccncc3)sc3c2CCCC3)cc1 | -86.2% (active) |
| O=C(c1ccc(-n2cnnn2)cc1)N1CCN(C(c2ccccc2)c2ccccc2)CC1 | -100% (active) |
| COc1cc(OC)cc(C(=O)NCCSCc2ccco2)c1 | -94.6% (active) |
| O=C(CCCOc1ccccc1)Nc1cccc(C(=O)O)c1 | 11.1% (inactive) |
| CSc1cccc(NC(=O)CSc2ccccc2)c1 | 1.35% (inactive) |
| CC(C)NC(=S)N1CCN(C(c2ccccc2)c2ccccc2)CC1 | 12% (inactive) |
| Cc1cc(C)cc(NC(=O)N2CCC(NC(=O)c3ccc(F)cc3)CC2)c1 | -20.1% (inactive) |
| COc1ccc(C(CCNCc2ccccc2F)c2ccc(F)cc2)cc1 (stereo unspecified) | -83.9% (active) |
| COc1ccc(CC(=O)Nc2ccc(C(=O)NC(C)(C)C)cc2)cc1 | -85% (active) |
| Cc1cc(C)n(-c2nc(SCC(=O)N3CCCC3)c3c4c(sc3n2)CCCC4)n1 | 26% (inactive) |
| C/C(=N/NC(=O)c1ccc(Br)o1)c1ccc(C)o1 | -24.9% (inactive) |
| COc1cc(/C=C(/NC(=O)c2ccc(Cl)cc2Cl)C(=O)O)cc(OC)c1OC | -21.4% (inactive) |
| Cc1noc(COc2ccccc2OCC(O)CNC(C)(C)C)n1 (stereo unspecified) | -3.16% (inactive) |

| SMILES | activity change (PNC), negative = inhibition |
| --- | --- |
| O=C(/C=C/c1cnc2ccccc2n1)NC1CCCCCC1 | -24.3% (inactive) |
| COc1ccccc1Nc1nc(N)nc(CN(C)C2CCCCC2)n1 | -29.7% (inactive) |
| CCN(CC)CCn1c(/N=C/c2cc(Br)ccc2O)nc2ccccc21 | 21.6% (inactive) |
| COc1ccc(C2SCCN2S(=O)(=O)c2ccccc2)cc1OC (stereo unspecified) | -9.05% (inactive) |
| Cc1ccc(NC(=O)CN2CCC3(O)CCCCC3C2c2ccc3c(c2)OCO3)c(C)c1 (stereo unspecified) | -90% (active) |
| CCCCOc1ccc(C(=O)N/C(=C/C=C/c2ccccc2)C(=O)N2CCOCC2)cc1 | -12.2% (inactive) |
| N#Cc1c(NC(=O)CCCN2C(=O)c3ccccc3C2=O)oc(-c2ccccc2)c1-c1ccccc1 | -11.2% (inactive) |
| Cc1ccc(OC(=O)CCC(=O)Nc2ccc(Br)cc2)cc1 | -25% (inactive) |
| O=C(COc1ccc2oc3c(c2c1)CCCC3)Nc1ccccn1 | -26.2% (inactive) |
| Cc1cccc(N2C(=O)SC(SC(=Nc3ccccc3)Nc3ccccc3)C2=O)c1 (stereo unspecified) | 64.7% (inactive) |
| CNC(=O)NC(=O)C(OC(=O)c1cccc(S(=O)(=O)N2CCCCC2)c1)c1ccccc1 (stereo unspecified) | -3.58% (inactive) |
| CCCC(NC(=O)c1ccco1)c1nc2ccccc2[nH]1 (stereo unspecified) | 16.4% (inactive) |
| NC1=C([N+](=O)[O-])C(c2ccccc2)C2=C(CCCC2=O)O1 (stereo unspecified) | 6.59% (inactive) |
| COc1ccc(/C=C/C(=O)OCC(=O)Nc2cccc(Oc3ccccc3)c2)c(OC)c1 | 25.2% (inactive) |
| O=C(CN1CCN(CC(=O)Nc2ccc3c(c2)OCO3)CC1)Nc1ccc(F)cc1 | -20.9% (inactive) |
| COc1cc(NC(=O)N2CCOCC2)cc(OC)c1 | 29.1% (inactive) |
| Cc1ccc(O)c(-c2cc(C(=O)NCc3ccccc3)[nH]n2)c1 | -13.6% (inactive) |
| COc1ccc(-c2nc(-c3ccccc3)no2)c(OC)c1 | -102% (active) |
| COC(=O)c1cc(C(=O)OC)cc(N2C(=O)CC(N3CCN(c4ccccc4)CC3)C2=O)c1 (stereo unspecified) | -94.7% (active) |
| CC(=O)Nc1ccc(N2C(=O)C3C4CC(=O)C(c5ccccc54)C3C2=O)cc1 (stereo unspecified) | 13.1% (inactive) |
| O=C(NC1CCCC1)C(NS(=O)(=O)c1ccc(Br)s1)c1ccccc1 (stereo unspecified) | 48.1% (inactive) |
| O=C(Nc1ccc(N2C(=O)c3cccc4cccc(c34)C2=O)cc1)c1ccc(N2CCCCC2)c([N+](=O)[O-])c1 | 12% (inactive) |
| CCCCN(CC)C(=O)c1ccccc1Oc1ccccc1 | 6.14% (inactive) |
| Cc1nc2c(c(=O)n1Cc1ccco1)c1nc3ccccc3nc1n2Cc1ccccc1 | 32.1% (inactive) |
